# WRN inhibitor: blocks human WRN helicase; AID 651768; Potency, µM (titrated, usually from 114 µM), for the others: at the top dose activity change, negative = inhibition, most hits filed as inhibitors; Q14191; WRN helicase unwinding, fluorescent forked duplex, kinetic; 360,000 compounds, 0.46% hits; further: on the % scale 0 is the no-effect control and ±100 the full control effect; nearly all actives have a fitted effect of over 55% in size
#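 Kinetic red-fluorescence monitoring (525/598 nm) tracks WRN helicase activity after 100 nM fluorophore-quencher forked duplex and 2 mM ATP are added to 20 nM enzyme pretreated 15 min at room temperature with compound.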
# L3MBTL1 inh: L3MBTL1 (human) inhibition; AlphaScreen L3MBTL1–H3K9me1 peptide binding; Q9Y468; Potency, µM (titrated, usually from 57.1 µM), without a hit: top-dose activity, negative = inhibition, most hits filed as inhibitors; 230,000 compounds, 0.66% hits; further: on the % scale 0 is the no-effect control and ±100 the full control effect; nearly all actives have a fitted effect of over 60% in size
#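 Read-out is AlphaScreen signal from streptavidin donor and nickel chelate acceptor beads (10 ug/mL final each) bridging L3MBTL1 (50 nM) and biotinylated K9-monomethylated H3(1-15) peptide (75 nM), after 30 min compound exposure at room temperature.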
# POLI inh: inhibitors of human DNA polymerase iota | Q9UNA4 | Pol iota fluorescent replication assay, 10 min | Potency, µM (series often up to 115 µM), for the others: at the highest dose activity, negative = inhibition, usual class: inhibitors | 390,000 compounds, 1% hits | AID 588590
#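 Pol iota at 10 nM preincubated 15 min with compounds at room temperature; reaction started with fluorescent substrate, 50 nM final. Fluorescence read kinetically at 0 and 10 min; buffer-only wells as negative control.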
# Pol beta inh: inhibitors of human DNA polymerase beta. P06746. Pol beta primer extension/strand displacement, fluorescence kinetic. Potency, µM (highest dose often 114 µM), inactives show at the highest dose activity change, negative = inhibition, usual class: inhibitors. 340,000 compounds, 1.3% hits. AID 485314; further: on the % scale 0 is the no-effect control and ±100 the full control effect
#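 Enzyme-only controls used 10 nM Pol beta; buffer lacking enzyme served as negative control. Compound preincubated 15 min, then 50 nM substrate added; 0 and 10 min reads at room temperature.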
# Pol eta inh: inhibitors of human DNA polymerase eta; Q9Y253; recombinant Pol eta, fluorescent DNA replication assay; Potency, µM (highest dose often 114 µM), for the others: at the top dose activity change, negative = inhibition, actives largely listed as inhibitors; 390,000 compounds, 1.2% hits; AID 588591; further: on the % scale 0 is the no-effect control and ±100 the full control effect
#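 Fluorescent replication assay: 50 nM final substrate added after a 15 min room-temperature compound preincubation with 10 nM enzyme. Signal taken at 0 min and again at 10 min.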
# Pol kappa inh: inhibitors of human DNA polymerase kappa; purified Pol kappa, fluorescent DNA synthesis assay, 10 min; 400,000 compounds, 0.53% hits; Potency, µM (top dose mostly 107 µM), for the others: at the highest dose activity, negative = inhibition, usual class: inhibitors; Q9UBT6; further: on the % scale 0 is the no-effect control and ±100 the full control effect
# Target sequence (Q9UBT6 whole entry, looked up): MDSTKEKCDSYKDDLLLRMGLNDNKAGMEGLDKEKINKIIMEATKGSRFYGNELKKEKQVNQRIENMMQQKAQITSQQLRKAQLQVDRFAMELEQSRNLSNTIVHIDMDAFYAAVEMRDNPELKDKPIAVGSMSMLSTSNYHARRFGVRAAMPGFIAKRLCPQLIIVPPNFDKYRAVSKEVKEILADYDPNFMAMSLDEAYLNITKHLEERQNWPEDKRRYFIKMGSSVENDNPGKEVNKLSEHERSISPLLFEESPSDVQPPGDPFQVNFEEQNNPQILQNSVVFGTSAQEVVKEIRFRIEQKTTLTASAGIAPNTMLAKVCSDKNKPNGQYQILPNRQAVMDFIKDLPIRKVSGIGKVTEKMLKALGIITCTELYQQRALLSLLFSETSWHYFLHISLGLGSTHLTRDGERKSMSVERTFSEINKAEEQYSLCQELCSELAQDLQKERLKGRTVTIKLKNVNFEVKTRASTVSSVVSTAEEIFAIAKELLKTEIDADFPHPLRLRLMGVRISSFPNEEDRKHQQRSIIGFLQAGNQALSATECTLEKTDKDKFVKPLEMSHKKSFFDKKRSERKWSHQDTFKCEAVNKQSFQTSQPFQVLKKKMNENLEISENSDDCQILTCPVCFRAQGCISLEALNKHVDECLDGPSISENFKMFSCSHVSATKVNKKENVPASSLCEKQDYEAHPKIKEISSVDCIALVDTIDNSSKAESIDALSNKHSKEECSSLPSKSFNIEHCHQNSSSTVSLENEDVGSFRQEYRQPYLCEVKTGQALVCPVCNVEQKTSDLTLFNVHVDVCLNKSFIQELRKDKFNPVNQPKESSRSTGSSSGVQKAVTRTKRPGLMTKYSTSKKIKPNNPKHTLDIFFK
#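 Kinetic fluorescence screen: compound preincubated 15 min RT with 10 nM enzyme; 50 nM substrate (final) initiates; reads at 0/10 min.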
# * = called active by the depositor; ? = inconclusive; nt = not tested or not shown; ! = repeats disagree; [ ] = dose if it differs, or a comment. In the library only some 2.5% were active in any assay of this set; here they are far more common. The call rests on the fitted dose curve; in most records, active means well fitted curve in the direction sought with a large enough effect; inconclusive means small, poorly fitted or top-dose-only effect, or another doubt; inactive means no such curve, though single readings can be large; an effect the other way counts as inactive or inconclusive. Potency means the concentration at half of the fitted maximal effect.
SMILES,WRN inhibitor,L3MBTL1 inh,POLI inh,Pol beta inh,Pol eta inh,Pol kappa inh
COCc1c(CCl)cnc(C)c1O,-2.1%,3.7%,28.8%,6.8%,-15.6%,-3.4%
COC1=CC(=O)C(C2CC(=O)c3c(O)cc(O)cc3O2)=CC1=O (stereo not drawn),28.2µM*,nt,?,nt,?,31.6µM*
Cc1ccc(S(=O)(=O)NNC(=O)c2cccs2)c(C)c1,1.2%,5.1%,1.4%,19.6%,-18.1%,0.3%
O=C(CSc1ncccn1)Nc1ccc(N2CCOCC2)cc1,-21.0%[57.1 µM],nt,18.3%,41.0%,-14.7%,-1.4%
CN(C)C(=O)C12CCC(C)(c3nc4ccccc4nc31)C2(C)C (stereo not drawn),-8.7%,-16.1%,12.9%,11.6%,-5.4%,-19.0%
CC1=C(C(=O)OC(C)C)C(c2ccco2)NC(=O)N1 (stereo not drawn),-23.8%,?,?,50.1µM*,?,-12.5%
N/C(=N\OS(=O)(=O)c1ccccc1)c1ccncc1,-2.2%,5.6%,20µM*,21.7%,-5.1%,1.9%
N#Cc1ccc(C(=O)NCc2ccc3c(c2)CCN3C(=O)c2ccc(F)cc2)cc1,nt,nt,17.6%,-0.9%,-22.9%,-5.2%[60.1 µM]
NC(C(=O)N[C@@H]1C(=O)N2C(C(=O)O)=C(Cl)CS[C@H]12)c1ccccc1 (stereo partly drawn),nt,nt,3.7%[58.9 µM],13.2%[57.1 µM],-1.2%[57.1 µM],-7.1%[60.1 µM]
CN1CCCC(OC(=O)c2ccc(S(=O)(=O)N(C)C)cc2)C1 (stereo not drawn),7.6%,nt,?,15.3%,-16.9%,-0.9%
CC(C)(C)c1ccc(C(=O)O/N=C(\N)c2ccccn2)cc1,2.1%,nt,53.5%,5.5%,-22.6%,-6.9%
CCCCn1c(N)c(N(CCC(C)C)C(=O)COC(=O)c2ccc([N+](=O)[O-])s2)c(=O)[nH]c1=O,-5.6%,?,79.4µM*,nt,?,-14.8%
COc1ccc(/C=N/NC(=O)c2ccc(NC(=O)c3cccc([N+](=O)[O-])c3)cc2)c(C(=O)O)c1OC,-6.3%[11.6 µM],nt,?,70.8µM*,79.4µM*,0.0%
Cc1cc(C)n(-c2ncc3c(n2)N(CCO)CCOC3=O)n1,-6.9%,13.7%,-8.4%,10.9%,-1.1%,-4.4%
COc1ccccc1C(=O)Nc1nnc(SCc2cc(=O)c3cc(Cl)ccc3[nH]2)s1,nt,nt,-21.9%,3.98µM*,-7.5%,-6.8%[60.1 µM]
COc1ccc(-n2cccc2/C=C2/NC(=O)N(c3cccc(Cl)c3)C2=O)cc1,-5.8%,-2.8%,18.1%,17.9%,-1.4%,-2.0%
CC(C)C(=O)NC(C)C(c1cccs1)N1CCN(c2ccccc2)CC1 (stereo not drawn),9.3%,?,8.2%,20µM*,-5.5%,-5.5%
Cc1c(CCC(=O)O)c(=O)oc2cc(OCc3cccc(F)c3)ccc12,-14.0%,nt,29.9%,12.1%,-1.4%,-0.3%
COc1ccc(/C(C)=N/NC(=O)c2cccc(S(=O)(=O)N3CCCC3)c2)c(O)c1,-15.8%,6.31µM*,23.3%,nt,-0.1%,-9.1%
C[C@@H]1[C@H](c2ccccc2)OCCS(=O)(=O)N1Cc1cccc(Cl)c1,nt,nt,16.4%,nt,nt,7.1%
C=CCNC(=O)c1ccc(C2SCC(=O)N2Cc2ccco2)cc1 (stereo not drawn),-39.5%,nt,44.7µM*,?,?,?
CC(C)Cc1nnc(NC(=O)c2cc3c(s2)CCC3)s1,-12.1%[11.6 µM],nt,28.2µM*,-25.8%,-28.2%,?
CNC(=O)c1nc(C)n(-c2ccc(Cl)cc2Cl)n1,79.4µM*,-6.7%,60.5%,-17.3%,-2.7%,-0.3%
CC(C)(C)c1cc(CNC(=O)C2CCC(=O)N(Cc3ccccc3F)C2)[nH]n1 (stereo not drawn),1.2%,nt,nt,nt,-10.2%,nt
CC(=O)c1ccc(-c2ccc(C(=O)N(C)Cc3nc4ccccc4c(=O)[nH]3)o2)cc1,4.9%,-0.5%,18.0%,nt,4.3%,1.6%
SMILES,WRN inhibitor,L3MBTL1 inh,POLI inh,Pol beta inh,Pol eta inh,Pol kappa inh
Oc1ccc(F)c2cccnc12,4.5%,?,90.3%,15.1%,-12.8%,1.6%
O=C(O)c1cccc(NC(=S)N/N=C/c2ccccn2)c1,4.0%,20µM*,2.1%,-25.6%,9.7%,8.3%
Cc1nn(Cc2ccc(Cl)cc2)c(C)c1NC(=O)CCCn1nc([N+](=O)[O-])c(Cl)c1C,-1.1%,4.3%,11.2%,89.1µM*,0.2%,-16.9%
COc1cc(/C=C2\C(=N)N3N=C(S(C)(=O)=O)SC3=NC2=O)ccc1OC(=O)c1cccs1,-15.9%,nt,-5.2%,-2.8%,?,-3.9%
COc1ccc(C(=O)Nc2cccc(/C=C(\CCC(=O)O)c3nc4ccccc4s3)c2)cc1,-12.6%[11.6 µM],nt,?,?,56.2µM*,?
O=C(CSc1ccccc1)N1CCN(S(=O)(=O)c2ccccc2F)CC1,4.8%[11.6 µM],nt,50.1µM*,44.7µM*,?,-39.3%
CC1=NN(c2nc(N)nc(/C(C#N)=C/c3ccc([N+](=O)[O-])o3)n2)C(C)(C)C1,?,nt,?,nt,17.8µM*,-28.7%
Cc1cccc(C(=O)O/N=C(\N)c2ccccn2)c1,-1.4%,nt,47.0%,28.4%,-23.2%,-17.3%
Cc1ccc(NC(=O)CSc2nnc(-c3ccccn3)n2N)c(Br)c1,14.2%,25.1µM*,12.2%,-3.6%,-7.3%,0.6%
CCCCC[C@H](O)/C=C/[C@H]1C=CC(=O)[C@@H]1C/C=C\CCCC(=O)O,nt,?,nt,3.16µM*,nt,2.4%[19.4 µM]
CC(=O)C1=C(O)C(=O)N(c2cccc(Br)c2)C1c1ccccc1Cl (stereo not drawn),5.3%,4.7%,-1.6%,2.9%,-3.3%,-5.2%
CC1(C)CCCN(C(=O)c2ccc3c(c2NCCO)C(=O)c2ccccc2C3=O)C1,-17.4%,35.5µM*,21.1%,-27.6%,-29.8%,-12.1%
CCC(CC)COC(=O)C(C#N)c1nc2ccccc2nc1N1CCOCC1 (stereo not drawn),-14.0%,-8.9%,17.4%,-4.8%,-7.0%,-9.9%
O=C(NCCCn1ccnc1)c1ccco1,-0.2%,3.6%,1.1%,-0.7%,-2.9%,-3.4%
NNC(=O)c1[nH]c2ccc(Br)cc2c1-c1ccccc1,-7.7%,-18.7%,-12.8%[58.9 µM],-13.7%,-22.1%,-3.9%
COCC(C)N1C(=O)Cc2c1nc(N)c1c(N)nc(N3CCN(c4ccccc4F)CC3)c(C#N)c21 (stereo not drawn),-4.6%,nt,17.8µM*,18.9%,-20.8%,-16.0%
CC(C)=CCC/C(C)=C/CC/C(C)=C/CSc1ccccc1C(=O)O,nt,nt,25.1µM*,?,31.6µM*,nt
O=Cc1ccc(-c2ccccc2OC(F)(F)F)o1,-13.7%,nt,0.4%,13.6%,-16.2%,-13.4%
Cc1cc(C)cc(C(=O)NCC(=O)OCC(=O)N2c3ccccc3NC(=O)C2(C)C)c1,-2.8%,17.8µM*,-25.6%,14.1µM*,-12.3%,-1.8%
COc1cccc(NS(=O)(=O)c2ccc3[nH]cc(C(=O)N4CCCC4)c(=O)c3c2)c1,nt,nt,-4.8%,?,-1.0%,-15.7%

# High-throughput results as filed in PubChem.
